Measurements as given in PubChem BioAssay AID1159580 (chemical genetic matrix, 2015).
Where “and” joins values, the source holds several entries; their conditions need not be identical. Equal values may be shown once. Hit rate of the full screen: of about 5,500 compounds, about 2,000 (36%) were called active. Another 18% or so got no clear call; they are omitted. Rule as the data show it: active = normalized growth mostly below about 0.91 (no sharp cut-off); inconclusive = no clear call, values can overlap the other calls; inactive = mostly above about 0.92. Some of the results follow.

Assay: chemical genetic growth profiling, strain panel (AID 1159580);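 also: tested at 20 µM; growth read once vehicle control cultures reached saturation at 30 °C; 1 = growth at the plate median or of vehicle wells; lower values mean less growth of the strain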
Details: S. cerevisiae deletion strains, growth OD

Measured: normalized growth

NC1CONC1=O (centres undefined)
inactive: locus YAL040C, strain CLN3, hits give low values 1.01 and 0.999 | locus YCL061C, strain MRC1 (second series), hits give low values 1 | locus YDR150W, strain NUM1, hits give low values 1.01 | locus YDR363W, strain ESC2, hits give low values 1.01 | locus YER002W, strain NOP16, hits give low values 1.01 and 0.983 | locus YGR229C, strain SMI1, hits give low values 1.01 | locus YMR307W, strain GAS1, hits give low values 1.01 | locus YNL128W, strain TEP1, hits give low values 1.03 | locus YNL153C, strain GIM3, hits give low values 1.01 and 0.981 | locus YNL175C, strain NOP13, hits give low values 1.02 | locus YNL197C, strain WHI3, hits give low values 1.02 and 1 | locus YNL224C, strain SQS1, hits give low values 0.993 and 0.985 | locus YOR083W, strain WHI5 (second series), hits give low values 1.01 | locus YPL241C, strain CIN2, hits give low values 1
